CBX7 AlphaScr: CBX7 inhibition, primary AlphaScreen | O95931 | AlphaScreen His6-CBX7 / biotin-H3K27me3 peptide binding; active compounds read low | normalised signal (fraction of DMSO) (test concentration not listed) | actives 1.1% (n = 66,000) | AID 1224903; in the data active = normalised signal below about 0.5
Target sequence (O95931 whole entry, looked up): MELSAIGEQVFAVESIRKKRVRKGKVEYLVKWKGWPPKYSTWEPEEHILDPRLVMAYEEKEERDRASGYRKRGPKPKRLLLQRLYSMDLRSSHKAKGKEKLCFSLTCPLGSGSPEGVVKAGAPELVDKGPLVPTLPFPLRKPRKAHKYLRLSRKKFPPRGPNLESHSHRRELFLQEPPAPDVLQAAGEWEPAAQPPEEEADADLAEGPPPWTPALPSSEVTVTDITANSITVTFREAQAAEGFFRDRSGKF
Numbers stand for hits; - = inactive; ! = not confirmed by another sample. The sample as a whole holds a higher share of hits than the screen did.

SMILES	CBX7 AlphaScr
O=C(CSc1nnc(CNC(=O)c2c(F)cccc2Cl)o1)Nc1ccc(F)cc1	-
Cc1cc(C)n(-c2nc3ccccc3nc2Nc2ccc(C(C)C)cc2)n1	-
Cc1cccc(NC(=O)C(C(C)C)N2C(=O)c3ccccc3C2=O)c1 (centres undefined)	-
CCCN1CCCc2cc(CN(CCCOC)C(=O)Nc3ccc(C)c(C)c3)ccc21	-
CCOc1ccc(Nc2nc(-c3c(C)nc4ncccn34)cs2)cc1	-
Cc1cc(C)c2nc(N3CCC(C(=O)NCc4cccc(Cl)c4)CC3)sc2c1	-
CCOc1ccc(CCNS(=O)(=O)c2ccc3c(c2)CCN3C(=O)C2CCC2)cc1OCC	-
Cc1ccccc1-n1cnc2cc(Nc3nnc(-c4ccc(Cl)cc4)c4ccccc34)ccc21	-
O=C(c1ccccc1)c1ccc(-c2[nH]c(-c3cccc(Cl)c3)nc2-c2ccccc2)cc1	-
CCOc1ccc2c(c1)c(=O)c(S(=O)(=O)c1ccc(F)cc1)cn2CC(=O)Nc1ccccc1	-
Cc1ccnc(Nc2nc(-c3ccc(C(C)C)cc3)cs2)c1	-
Cc1c(Cl)cccc1Nc1nc(-c2ccccn2)cs1	0.47
CCOc1ccc(-c2nnc(Nc3ccc(C(=O)N(C)C)cc3)c3ccccc23)cc1	-
COc1ccc(S(=O)(=O)NCCc2c(C)[nH]c3ccc(Br)cc23)cc1C	-
CCOc1ccc(CNC(=O)Cn2nc(Cc3ccncc3)c3ccccc3c2=O)cc1	-
CCc1cc2c(oc(=O)c3ccccc32)c(CN2CCN(C)CC2)c1O	0.34
CN1CCN(C(=O)CC2Oc3ccccc3NC2=O)CC1 (centres undefined)	-
COc1ccccc1Nc1nc(-c2ccncc2)nc2ccccc12	0.33
CCCC(=O)Nc1ccc(-c2cn3cccc(C)c3n2)cc1	-
Cc1cccc(N2CCN(C(=O)c3cnn(-c4ccccc4)c3-n3cccc3)CC2C)c1 (centres undefined)	-
CC1(C)Cc2ccccc2-c2nnc(-c3cccnc3)n21	-
Fc1ccc(Nc2nc(Cc3ccccc3)nc3sc4c(c23)CCCC4)cc1	-
CC(=O)Nc1ccc(NS(=O)(=O)c2cccc3cccnc23)cc1	-
Cc1ccc(C)c(N2CCN(C(=O)CC3Sc4ccccc4NC3=O)CC2)c1 (centres undefined)	0.5
CC1CCN(c2oc(-c3ccccc3)nc2C#N)CC1	0.41
SMILES	CBX7 AlphaScr
O=C(NCCc1c[nH]c2ccccc12)C1CCN(c2nc3ccccc3[nH]2)CC1	-
CCc1nnc(NC(=O)c2ccc(C(C)(C)C)cc2)s1	-
COc1ccc(NC(=O)[C@H](Cc2ccccc2)N2Cc3ccccc3C2=O)cc1OC	0.417
Cc1ccc(N2C(=O)c3ccc(C(=O)Nc4ccccc4)cc3C2=O)cc1	-
COC(CNC(=O)c1cc(Nc2ccccc2C)nc2ccccc12)OC	-
Brc1ccc(Nc2nc(-c3ccc(Br)cc3)cs2)cc1	-
CCCc1cc(-c2onc(C)c2-c2ccc3c(c2)OCCCO3)c(O)cc1OC	-
COc1ccc(S(=O)(=O)N2CCCCC2c2cccnc2)cc1 (centres undefined)	-
Oc1cccc2ccc(Nc3ccccn3)nc12	0.0087
O=C(Nc1ccc2oc(-c3ccccc3Cl)nc2c1)c1ccc(F)cc1	-
O=C(CC1(O)C(=O)Nc2ccccc21)c1cccs1 (centres undefined)	-
Cc1ccc(C)c(-c2[nH]c(-c3cccc(O)c3)nc2-c2ccccc2)c1	-
COc1cc2c(cc1OC)C(C(=O)NCCCN1CCCCCC1)C(c1ccccc1F)N(C)C2=O (centres undefined)	-
Cc1ccc(-n2ncc(C(=O)Nc3ccccc3)c2C2CCN(C(=O)OC(C)(C)C)CC2)cc1C	-
Cc1cccc(Nc2nc(-c3ccc(Cl)cc3)nc3ccccc23)c1	-
CCc1cccc(NC(=O)C(NS(=O)(=O)c2cccs2)C(C)C)c1 (centres undefined)	-
c1ccc(-c2csc(Nc3ncccn3)n2)nc1	0.0089
CN(C)S(=O)(=O)c1ccc(C(=O)Nc2nnc(-c3ccc(Cl)s3)o2)cc1	0.22
COC(=O)c1ccc(N2C(=O)CC(N3CCN(c4ccc(OC)cc4)CC3)C2=O)cc1 (centres undefined)	-
COc1ccc(CCNC(=O)c2c[nH]n3c(=O)c(Cc4ccc(F)cc4Cl)c(C)nc23)cc1OC	-
O=C(NCCCN1CCCC1=O)c1ccc2c(c1)ncn2C1CCCC1	-
COCCCN1C(=O)Cn2cccc2C1C(=O)NC1CCCCC1 (centres undefined)	-
CCOc1ccc(S(=O)(=O)Nc2ccc3oc4c(c3c2)CCC(C)C4)cc1 (centres undefined)	-
O=C(O)c1cccc(Nc2nc(-c3ccccc3)cs2)c1	-
Cc1ccccc1Nc1c(-c2cccnc2)nc2ccccn12	-
SMILES	CBX7 AlphaScr
CCCCN(CC)S(=O)(=O)c1ccc(C(=O)Nc2nnc(C3CC3)o2)cc1	0.037
CN(CCc1ccccn1)C(=O)c1n[nH]c(=O)c2ccccc12	-
COc1ccc(NC2c3ccccc3C(=O)N2c2ccc(Cl)cc2)cc1OC (centres undefined)	-
CCOc1ccc(NC(=O)CN(c2ccc(OCC)cc2)S(=O)(=O)c2cccnc2)cc1	-
O=C(CSc1nnc(Cc2cc(=O)[nH]c(=O)[nH]2)n1-c1ccc(F)cc1)N1CCOCC1	-
COc1cccc(Nc2nc(-c3ccccc3)cs2)c1	-
CC1CCCN(S(=O)(=O)c2ccc(C(=O)Nc3nc(-c4ccccn4)cs3)cc2)C1 (centres undefined)	0.221
Cc1cccc(NC(=O)c2cc(S(=O)(=O)N3CCC(C)CC3)ccc2F)c1C	-
CCc1cccc(N(CC)C(=O)Cc2c(C(=O)O)[nH]c3ccc(Cl)cc23)c1	-
Cc1ccccc1Cc1c(C)nc2c(C(=O)N3CCN(c4cccc(C)c4C)CC3)cnn2c1C	-
COc1ccccc1OCc1nc(C#N)c(NCCc2ccccc2)o1	-
COc1ccccc1Nc1nc(-c2ccc(C)cc2)nc2ccccc12	-
Cc1cc(NS(=O)(=O)c2ccc(Nc3nc(-c4ccc(Cl)c(Cl)c4)cs3)cc2)no1	-
C=CCN1C(=O)c2ccccc2Sc2ccc(C(=O)NCc3cccnc3)cc21	-
Clc1ccc(-c2csc(Nc3ccccc3)n2)cc1Cl	-
Cc1ccc(NC(=O)Cn2cnc3sc(C(=O)NCc4ccccn4)c(C)c3c2=O)cc1Cl	-
CC(C)N(Cc1ccccc1)S(=O)(=O)c1ccc(C(=O)Nc2nnc(-c3cccs3)o2)cc1	-
COc1ccc(-c2nnc(NC(=O)c3ccc(S(=O)(=O)N4CCOCC4)cc3)o2)cc1	-
COC(=O)CC1Oc2ccc(Cl)cc2NC1=O (centres undefined)	-
Cc1ccc2c(c1)Oc1cc([N+](=O)[O-])cc(Oc3ccccc3C)c1C(=O)N2	0.049
CCOc1ccc(NCc2nc3ccccc3n2CCOc2ccc(C)cc2)cc1	-
CC(C)c1nc(N2CCCCC2)c(C#N)c2c1CCCC2	-
Oc1cccc(-c2nc(-c3ccccc3)c(-c3ccc(F)cc3)[nH]2)c1	0.35
COc1ccc(OC)c(CNC(=O)CCCc2cn(C)c3ccccc23)c1	0.46
Cc1ccccc1NC(=O)c1cnc(Nc2nc3ccccc3o2)nc1C	0.17
